Test [1] is described as follows: NCI Yeast Anticancer Drug Screen. Data for the rad50 strain (AID 155).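 Also: 0% = growth of vehicle-only cultures of the same strain.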 Conditions: S. cerevisiae rad50 strain growth inhibition; at 50.0 µM; active compounds read high. The essentials:
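Compounds were tested on a yeast strain with an engineered DNA damage repair alteration; the reported value is growth inhibition normalised to vehicle treatment.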

Test [2] in a line: NCI Yeast Anticancer Drug Screen. Data for the mec2-1 strain (AID 157). Conditions: S. cerevisiae mec2-1 strain, at 50.0 µM, active compounds read high. The essentials: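 Each compound was tested on mec2-1 yeast, a strain altered in DNA damage repair or cell cycle control. Growth inhibition is reported relative to vehicle.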
Test [3] is described as follows: NCI Yeast Anticancer Drug Screen. Data for the sgs1 mgt1 strain (AID 161).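 Also: 0% = growth of cultures given vehicle only.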 Conditions: S. cerevisiae sgs1 mgt1 strain, at 50.0 µM, active compounds read high. The essentials:
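Test agents were incubated with a DNA-repair-mutant yeast strain. Growth was then read and compared against vehicle-treated controls.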

Test [4] is described as follows: NCI Yeast Anticancer Drug Screen. Data for the cln2 rad14 strain (AID 165).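 Also: 0% = growth equal to vehicle treated cultures.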 The following applies: S. cerevisiae cln2 rad14 strain, at 50.0 µM, active compounds read high. In outline:
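Test compounds were added to cln2 rad14 yeast cultures; inhibition of growth was then determined by comparison with vehicle treatment.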

Test [5] is described as follows: NCI Yeast Anticancer Drug Screen. Data for the bub3 strain (AID 167). Conditions: S. cerevisiae bub3 mutant strain, at 50.0 µM, active compounds read high. The essentials: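 Growth of a checkpoint-deficient yeast mutant is measured after compound exposure. Values represent inhibition relative to vehicle.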
Test [6] in a line: NCI Yeast Anticancer Drug Screen. Data for the mlh1 rad18 strain (AID 175). Conditions: S. cerevisiae mlh1 rad18 strain growth inhibition; at 50.0 µM; active compounds read high. The essentials:
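Inhibition values reflect reduced growth of mutant yeast versus vehicle-treated controls following compound exposure; the mutations affect DNA damage repair.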

This is part of a sample that, as a whole, favours compounds with a hit. Of some 79,000 tested, about 15% had one in any assay. A number with no mark means an inactive call. Activity calls are given as the source filed them. Rule as the data show it: active = growth inhibition above about 70%; inactive = the rest.

With `[N-]=[N+]=Nc1nn2cnnc2c2[nH]c3ccccc3c12`, the growth inhibition in test [1] was 46%; in test [2], 0.65%; in test [3] it was 4.25%; in test [4] it was -1.4%; in test [5] it was -14.9%; in test [6], 16.1%.

In the case of `CCN(CC)CCC(=O)N1C/C(=C/c2ccccc2)C(=O)/C(=C\c2ccccc2)C1`, the growth inhibition is 47.4% in test [1]; 37.9% in test [2]; 12.8% in test [3]; 30.6% in test [4]; 13.2% in test [5]; 2.7% in test [6].

Take `CCN(CC)CC(C)(C)C(=O)/C=C/c1ccc(C)cc1`: the growth inhibition in test [1] was 39.5%; in test [2], 12.8%; in test [3], 57.5%; in test [4], 3.9%; in test [5], -13.4%; in test [6], 19.9%.

As for `O=Cc1cc(O)ccc1[N+](=O)[O-]`, the growth inhibition in test [1] is 11.4%; in test [2], -19.2%; in test [3], -9.55%; in test [4] it was 13.3%; in test [5], -13.4%; in test [6], 16.1%.

As to `CCOC(=O)CS`, the growth inhibition in test [1] was 11.2%; in test [2] it was -6.5%; in test [3], -15.6%; in test [4], 5.7%; in test [5] it was 20.6%; in test [6] it was 22.6%.

As to `COc1ccc(C2N3CCCCC3[C@@H]3c4[nH]c5ccccc5c4CCN23)c(OC)c1` (some centres undefined), the growth inhibition in test [1] is -30.2%; in test [2], -24.4%; in test [3] it was -26.6%; in test [4], 6.1%; in test [5], -5.3%; in test [6], -9.65%.

On to `COC(=O)c1ccc(Cl)cc1`, for which the growth inhibition in test [1] is 19.4%; in test [2] it was -3.2%; in test [3] it was -8.8%; in test [4] it was 14.3%; in test [5], 14.5%; in test [6], 2.45%.

Take `COC(=O)CNC(=O)C1CSC(C)(C)N1C=O` (centres undefined): the growth inhibition in test [1] is -5.25%; in test [2] it was -9.85%; in test [3], 10.2%; in test [4], 2.4%; in test [5] it was 47.9%; in test [6] it was -6.2%.

For the compound `C=CCn1ccc(=O)nc1SCc1ccccc1`, the growth inhibition in test [1] was 5.45%; in test [2], -4.8%; in test [3], 0.4%; in test [4] it was -33.5%; in test [5], 3.35%; in test [6] it was 0.05%.

For the compound `CC(C)C(NC(=O)C1CSC(C)(C)N1C=O)C(N)=O` (centres undefined), the growth inhibition in test [1] is -5.2%; in test [2], -31.6%; in test [3], 12.3%; in test [4], -6.7%; in test [5], 36.7%; in test [6], -25.2%.

With `c1ccc(C(=C2C(=C(c3ccccc3)c3ccccc3)c3nc4ccccc4nc32)c2ccccc2)cc1`, the growth inhibition in test [1] was 26.8%; in test [2], 8.8%; in test [3] it was 7%; in test [4], 16.9%; in test [5] it was -1.05%; in test [6] it was 8.1%.

As for `COC1=C(N)C(=O)c2nc(C)ccc2C1=O`, the growth inhibition in test [1] is 45.8%; in test [2], 44.4%; in test [3] it was 55.5%; in test [4], -3.9%; in test [5], 56.9%; in test [6] it was 66.5%.

As to `O=C(O)c1cccc([N+](=O)[O-])c1C(=O)O`, the growth inhibition in test [1] is 15.3%; in test [2], 11.3%; in test [3], 11.4%; in test [4], 7.9%; in test [5], -1.9%; in test [6] it was 17.2%.

`C=CCc1oc(C)nc1CCCC`: the growth inhibition in test [1] was 0.2%; in test [2], -0.1%; in test [3] it was 16.7%; in test [4], 27.4%; in test [5] it was 5.85%; in test [6] it was 23.3%.

As for `CN(C)/C=N/NC(=O)C(O)c1ccccc1` (centres undefined), the growth inhibition in test [1] is 10.3%; in test [2], 2.2%; in test [3], 4.45%; in test [4] it was 18.2%; in test [5] it was 34.4%; in test [6], -19.6%.

With `CCSC1=C(SCC)C(=O)C(SCC)=C(SCC)C1=O`, the growth inhibition in test [1] is -1.25%; in test [2], 16.1%; in test [3], 13.9%; in test [4] it was -22.4%; in test [5], -1.65%; in test [6], 15.4%.

Consider `CCN(CC)CCOC(=O)Nc1c(Cl)cccc1Cl`, for which the growth inhibition is -3.75% in test [1]; -16.7% in test [2]; 8.6% in test [3]; 9.4% in test [4]; 9.25% in test [5]; 6.05% in test [6].

On to `C=C1CC(OC(C)=O)/C=C(/C)CCC(C(C)(C)O)CC1O` (centres undefined), for which the growth inhibition in test [1] is 6.7%; in test [2], -32%; in test [3] it was -11.2%; in test [4], 7.65%; in test [5] it was -8%; in test [6], -20.9%.

As to `O=C1C2C(C(=O)N1c1ccccc1)C1(c3ccccc3)CCC2(C(=O)c2ccccc2)O1` (centres undefined), the growth inhibition is 56.4% in test [1]; -14.3% in test [2]; 39.6% in test [3]; -16.4% in test [4]; 9.05% in test [5]; 23.4% in test [6].

On to `CC(=O)NCC(O)c1ccc([N+](=O)[O-])cc1` (centres undefined), for which the growth inhibition in test [1] was -23.3%; in test [2], -31.1%; in test [3], 1.4%; in test [4] it was 7%; in test [5], -14.1%; in test [6], -23%.

On to `Cc1cc2c(nn1)CCc1c-2no[n+]1[O-]`, for which the growth inhibition in test [1] was 3.15%; in test [2], -32.1%; in test [3], -10.4%; in test [4], 22.5%; in test [5], 3.45%; in test [6], -2.8%.

As to `Nc1nnc2nc(C(C(=O)/C=C\c3cccc(O)c3)c3nc4nnc(N)n4[nH]c3=O)c(=O)[nH]n12`, the growth inhibition is 30.4% in test [1]; 15.1% in test [2]; 19.6% in test [3]; 1.65% in test [4]; -5.35% in test [5]; 19.7% in test [6].

Take `CCC(Br)C(=O)Nc1ccccc1C` (centres undefined): the growth inhibition was 27% in test [1]; 3.25% in test [2]; 6.75% in test [3]; -14.2% in test [4]; 20.6% in test [5]; 0.4% in test [6].

For `Clc1ccc2c(c1)nnn2OC1CCCC1`, the growth inhibition in test [1] was 10.4%; in test [2] it was -3.7%; in test [3], -11.1%; in test [4] it was -24.9%; in test [5] it was -10.8%; in test [6], -6.8%.

As to `O=C1OC(=O)c2c1cccc2[N+](=O)[O-]`, the growth inhibition in test [1] was -7.55%; in test [2], 0%; in test [3], -2.6%; in test [4] it was -14.4%; in test [5], -5.2%; in test [6], 2.7%.

For `COc1cc(-c2ccc(Br)[nH]2)[nH]c1C=NCC(C)C`, the growth inhibition in test [1] was 78.5% (active); in test [2] it was 78.5% (active); in test [3], 78.8% (active); in test [4], 78.2% (active); in test [5], 69%; in test [6], 86.7% (active).

Regarding `N#Cc1sc2c(c1OC(=O)c1ccc(C(F)(F)F)cc1)c(=O)n(-c1ccccc1)c(=S)n2-c1ccccc1`, the growth inhibition in test [1] is -11.9%; in test [2] it was 0.9%; in test [3] it was 1.05%; in test [4] it was 0.8%; in test [5], -6.2%; in test [6], 3.05%.

As for `Cc1ccc2ccc(=O)oc2c1`, the growth inhibition in test [1] is 7.9%; in test [2], 1.05%; in test [3], 2.85%; in test [4], 7.45%; in test [5] it was 13.8%; in test [6], 6.85%.

For `COC(=O)c1nn2c(=O)n(C(C)=O)c3ccccc3c2c1C(=O)OC`, the growth inhibition was 27.2% in test [1]; 4.85% in test [2]; 9.65% in test [3]; 15.8% in test [4]; 8.5% in test [5]; 24.6% in test [6].

As to `CCOc1ccc(OCC)c2c1C(=O)c1ccccc1C2=O`, the growth inhibition in test [1] is -6.8%; in test [2], 15.3%; in test [3] it was 1.15%; in test [4], -1.3%; in test [5], 9.15%; in test [6], -5.8%.

Consider `CCOC(=O)C1C(=O)N(O)c2cnccc21` (centres undefined), for which the growth inhibition in test [1] was -1.9%; in test [2], -16.6%; in test [3], -12.5%; in test [4], -12.2%; in test [5] it was 15%; in test [6], 8.35%.

As for `CCCCOC(=O)C(C)O` (centres undefined), the growth inhibition in test [1] is 41.1%; in test [2], 16.3%; in test [3], 21.6%; in test [4], 19.3%; in test [5], 0.05%; in test [6], 24.9%.

Take `NC1=NC(c2ccccc2)C2=C(N1)C(=O)N(c1ccc(Br)cc1)C2` (centres undefined): the growth inhibition is 43.3% in test [1]; -7.75% in test [2]; -2.45% in test [3]; -12.3% in test [4]; 7.7% in test [5]; -2.65% in test [6].

For the compound `Cc1ccc(C)c2c(Cl)c3c(C)ccc(C)c3nc12`, the growth inhibition is -8.45% in test [1]; -4.65% in test [2]; 0.3% in test [3]; -29.4% in test [4]; -9.8% in test [5]; 7.25% in test [6].

In the case of `C=CCCC1(C)OC(C)C(C)O1` (centres undefined), the growth inhibition in test [1] was 8.75%; in test [2] it was 3.65%; in test [3], -0.95%; in test [4], -33%; in test [5], -5.85%; in test [6], -4.9%.

Turning to `O=C(CSSCC(=O)Nc1ccc(Br)cc1)Nc1ccc(Br)cc1`, the growth inhibition in test [1] was 28.8%; in test [2], 2.45%; in test [3], -11.5%; in test [4], 18.6%; in test [5] it was -6.4%; in test [6] it was 26.4%.

For `COc1cccc2c1[C@@]1(C)C3C(=O)OC(C)(c4ccccc43)[C@@]1(C)C2=O` (some centres undefined), the growth inhibition is 39.4% in test [1]; 20.7% in test [2]; -7.45% in test [3]; 23.1% in test [4]; -4.1% in test [5]; 9.35% in test [6].

Regarding `CCCS(=O)(=O)CCCCCCCCCCC(=O)O`, the growth inhibition was -5.45% in test [1]; -11.4% in test [2]; -7.8% in test [3]; -28.7% in test [4]; -7.15% in test [5]; -6.2% in test [6].

Take `CC(C)(C)C1=CC(=N/N=c2\scc(-c3ccccc3)n2Cc2ccccc2)C=C(C(C)(C)C)C1=O`: the growth inhibition in test [1] is 17.4%; in test [2], -4.6%; in test [3], -5.35%; in test [4], -29.5%; in test [5] it was -11.6%; in test [6], -2.6%.

The record behind these values is PubChem BioAssay (NCI).
